# Measured values taken from ChEMBL document CHEMBL4888484, “Replenishing the malaria drug discovery pipeline: Screening and hit evaluation of the MMV Hit Generation Library 1 (HGL1) against asexual blood stage Plasmodium falciparum ,using a nano luciferase reporter read-out” (2022).
# Among all 4,800 compounds or so, about 420 (8.8%) showed an effect of 50% or more. Many of the other results were omitted from the sample, so strong results are more common in it than they were.
# Tested on: Plasmodium falciparum
# Assay: Confirmatory screen in NF54 nanoGlo assay, in single point, at 2uM, 72h
# Assay type: functional, Erythrocyte
# Conditions: timepoint 72 hour
row,Compound,% Inhibition
1,Cc1cccc(N2CCN(C(=O)c3ccc4c(c3)C(=O)N(c3cc(C)on3)C4=O)C[C@@H]2C)c1,-3%
2,CC[C@H]1Cn2c(C(=O)NCc3cccs3)cc3c(Cl)ccc(c32)O1,-4%
3,S=c1cc(-c2ccccc2)n(Cc2ccco2)c2c1CCCC2,38%
4,COc1cccc(CC(=O)N2CCc3nc(N4CCC(C)CC4)nc(Oc4ccccc4OC)c3C2)c1,45%
5,CC(C)C1(CNC(=O)C(=O)c2cc(S(N)(=O)=O)cn2C)CC1,-3%
6,Cc1ccc(NC(=O)CN2CCC3(CC2)NC(c2ccc(OC(F)(F)F)cc2)=NO3)c(C)c1,-5%
7,Cc1noc([C@H](C)S(=O)(=O)Cc2cc(C)on2)n1,0%
8,Cc1n(CC(=O)c2ccccc2)c2ccccc2[n+]1CC(=O)c1ccccc1,68%
9,CC(C)n1ccc(CN2CCC[C@H](c3cc(C(F)(F)F)[nH]n3)C2)n1,-9%
10,COc1cccc([C@H]2CC(=O)Nc3nc(N4CCCCC4)sc32)c1,6%
11,Cc1cccc(NC(=O)C(=O)N(C)[C@H]2CCCc3c2cnn3C)c1F,-17%
12,Cc1ccccc1C(=O)Cc1ncc[nH]1,75%
13,Brc1cccc(-c2ccc(-c3cc(-c4ccccc4)nnc3-c3ccccc3)o2)c1,31%
14,O=S(=O)(c1ccccc1C(F)(F)F)N1CC[C@]2(CCN(c3cccnc3)C2)C1,-2%
15,O=C(Cc1c[nH]c2ccccc12)N[C@H]1CCS(=O)(=O)C1,-4%
16,Cc1cnc(C(=O)N2CCC[C@H]2c2nc(C3CCOCC3)no2)cn1,0%
17,CC(C)(C)OC(=O)NC1CCCN(CC2CN(c3ccc(F)cc3)C(=O)O2)C1 (stereo unspecified),-8%
18,COC[C@@H]1CCCN1c1ccc2c(c1)CNCC(=O)N1CC[C@@H](CC(=O)NCCN3CCOCC3)[C@@H](/C=C/CO2)C1,-13%
19,O=C(c1nc(-c2cccs2)cs1)N1CCN(c2ccccc2)CC1,-15%
20,Brc1ccc(NCc2[nH]nnc2-c2ccccc2)cc1,2%
21,CCOC(=O)N(c1ccccc1)[C@H]1CC(=O)N(c2ccccc2)C1=O,1%
22,O=C1CCCC1C(c1ccccc1)N(C1=NS(=O)(=O)c2ccccc21)c1ccccc1 (stereo unspecified),-10%
23,COc1ccc(CNCCC2C(C)CN(C)C(C)C2Cc2ccccc2)cc1 (stereo unspecified),59%
24,O=C(Cc1ccc(N(Cc2cccc(F)c2)C(=O)c2cccc(F)c2)cc1)NCCN1CCCCC1,38%
25,CCOC(=O)c1c[nH]c2c(-c3ccccc3)nsc2c1=O,-5%
26,Brc1ccc2sncc2c1,-3%

row,Compound,% Inhibition
1,Cc1cccc(CN2C(=O)[C@@H]3CCCN3c3ccc(C#N)cc32)c1,0%
2,CCc1cc(C(=O)N2CCC3(CC2)C[C@H](c2ccccc2)C(=O)N3C)no1,-8%
3,CCc1ccc(CNC(=O)C2(N3CCOCC3)CCC2)s1,-5%
4,COC(=O)c1[nH]c(C)cc1NC(=O)C1=CCCCCC1,-2%
5,Cc1cc(C)c(NC(=O)c2nnn(CC(=O)NCc3ccc(F)cc3)c2C)c(C)c1,-9%
6,Cc1nsc(N[C@@H]2C=C[C@H](CO)C2)n1,-3%
7,COc1cc(=O)c(C(=O)N2CCC(C(N)=O)CC2)nn1-c1ccc(F)c(F)c1,3%
8,Cc1cc2nc(C(=O)NC3CCN(Cc4ccccc4)CC3)c(=O)n(C)c2cc1C,-8%
9,CN([C@H]1CCc2ccccc21)S(=O)(=O)c1ccc2c(c1)CCC2,7%
10,Cc1nn(-c2nc3ccccc3[nH]2)c(O)c1Cc1ccccc1,2%
11,Cc1cccc(NC(=O)NCCn2nnc3cc(S(=O)(=O)N4CCCC4)ccc32)c1C,-1%
12,c1coc(CNc2nc(Nc3cccc4ccccc34)nc3ccccc23)c1,20%
13,Cc1cc(Cn2cc(C(c3ccccc3)c3ccccc3)nn2)no1,-3%
14,O=C(Nc1c(S(=O)(=O)c2ccccc2)c2nc3ccccc3nc2n1CCc1ccccc1)c1ccc(Cl)cc1,102%
15,C[C@@H]1NC(=O)N(C2CCCN(Cc3cccc(C(F)(F)F)c3)C2=O)C1=O (stereo partly specified),-11%
16,O=C(CC1CCOCC1)NCc1ccccn1,-11%
17,Cc1nnc2ccc(S(=O)(=O)N(Cc3ccccc3F)c3ccccc3)cn12,-16%
18,COc1cc(OC)c(S(=O)(=O)NC(C)C)cc1S(=O)(=O)NC(C)C,-4%
19,CC(C)(NCc1ccccc1Cl)C(=O)O,4%
20,C=CCNC(=O)c1cc(Br)cc(Br)c1OC,6%
21,COc1ccc(-c2nccn3cc(C(=O)NCC(C)C)nc23)cc1,-2%
22,CC(C)Cn1ncnc1COC(=O)c1cccnc1,-1%
23,CCn1cc(NC(=O)CCn2ncc3c(Cl)cccc32)cn1,-6%
24,Cn1ccc2cccc(NC(=O)N3CC(C)(CO)C3)c21,1%
25,CCN(CC)CC(O)COc1c(Br)cc(C(C)(C)c2cc(Br)c(OCC(O)CN(CC)CC)c(Br)c2)cc1Br (stereo unspecified),99%
